Laboratory results as given in PubChem BioAssay (NCATS).
Results filed as inconclusive are left out. Where a call stands in place of a potency, no number is given. The source made the active and inactive calls. Unless noted, calls come from the whole dose curve; as a rule, active = well fitted curve in the direction sought with a large enough effect; inconclusive = small, poorly fitted or top-dose-only effect, or another doubt; inactive = no such curve, though single readings can be large; an effect the other way counts as inactive or inconclusive.

Columns and labels:
[1] = Cytotoxicity counterscreen for NFkB agonists and antagonists (AID 624476);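 note: cells exposed to compound for 48 hours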; note: potency is the fitted concentration of half-maximal effect
[2] = qHTS Assay for Identification of Small Molecule Agonists for NFkB Signaling Pathway. (AID 624478);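 note: compounds tested together with TNF alpha at its EC50 of 10 pM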
Summary of the method: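 ME-180 cervical carcinoma, stable NFkB-RE beta-lactamase reporter; 1000 cells/well, overnight attachment; cpd + TNF alpha 10 pM final, 5 h 37 C; LiveBLAzer 2 h RT; FRET 460/530 nm, ex 405 nm.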

[3] = qHTS Assay for Identification of Small Molecule Antagonists for NFkB Signaling Pathway. (AID 624479; calls by dose curve;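 note: pathway stimulated with TNF alpha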; note: potency is the fitted concentration of half-maximal effect)
[4] = Cell Proliferation Assay against the HBL1 Cell Line (AID 651646); settings: HBL1 DLBCL cells; at 46.1 µM (top of the series) unless noted;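 note: cells exposed to compound for 48 h before reading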
Summary of the method: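 500 log-phase HBL1 cells per well in phenol red-free RPMI with 5% FBS were treated with compounds for 48 h at 37 °C, 5% CO2. Viability was read by CellTiter-Glo luminescence, normalized to DMSO (100%) and 9.2 uM bortezomib final (0%).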

[5] = Cell Proliferation Assay against the TMD8 Cell Line (Caspase readout at 16 hrs) (AID 651712); note: potency is the fitted concentration of half-maximal effect
Summary of the method: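 TMD8 cells (500/well) in phenol-red-free RPMI with glutamine, 5% FBS, were exposed to compounds for 16 h at 37 °C. Caspase 3/7 activation was read by Caspase-Glo luminescence; percent activity normalised to DMSO (0%) and 9.2 uM bortezomib final (100%).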

[6] = Cell Proliferation Assay against the TMD8 Cell Line (Caspase readout at 8 hrs) (AID 651713)
Summary of the method: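 Seed log-phase TMD8 cells, add compound by pin tool, incubate 8 h at 37C under 5% CO2, equilibrate to room temperature, add Caspase-Glo, wait 15 min, read luminescence; percent activity uses DMSO and 9.2 uM bortezomib controls.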

[7] = Cell Proliferation Assay against the TMD8 Cell Line (AID 651645); settings: TMD8 DLBCL cell line proliferation/viability; at 46.1 µM (top of the series) unless noted;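 note: cells exposed to compound for 48 h before reading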
Summary of the method: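 Luminescent ATP read-out (CellTiter-Glo, 15 min RT) after 48 h compound exposure of log-growing TMD8 cells at 37C; percent activity scaled between DMSO as 100% and 9.2 uM bortezomib final as 0%.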

[8] = qHTS assay for small molecule agonists of the antioxidant response element (ARE) signaling pathway (AID 651741; active = well fitted activation curve with a large enough effect in the signal ratio; the % refers to the signal ratio; note: potency is the fitted concentration of half-maximal effect)
Summary of the method: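 Compounds in DMSO are pinned onto HepG2 ARE-bla cells (2,000/well) that were preincubated 5 h; plates stay 16 h at 37 C, then beta-lactamase activity is detected with LiveBLAzer B/G substrate by fluorescence.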

Row | Structure (SMILES) | Potency [1] | outcome [2] | Potency [3] | viability, percent of control [4] | Potency [5] | Potency [6] | viability (% of control) [7] | Potency [8]
1 | Cc1csc(NC(=O)c2sc3nc4c(c(C(F)(F)F)c3c2N)CCC4)n1 | inactive | inactive | inactive | 60.9% | inactive | inactive |  | 
2 | Cc1ccc(NC(=O)c2cccc(C(C)(C)C#N)c2)cc1Nc1ccc2ncn(C)c(=O)c2c1 | inactive | inactive |  | 41.4% | 26.4 µM (active) |  | 11.7% | 
3 | COc1ccc(C2=N[C@H](c3ccc(Cl)cc3)[C@H](c3ccc(Cl)cc3)N2C(=O)N2CCNC(=O)C2)c(OC(C)C)c1 | inactive | inactive |  | 66.4% |  |  | 7.72% | 
4 | Cn1cc(-c2ccc3nnc(C(F)(F)c4ccc5ncccc5c4)n3n2)cn1 | inactive | inactive | inactive | 86.8% | inactive | inactive |  | 
5 | CNC(=O)c1ccc(C)c(-n2c(C)cc(OCc3ccc(F)cc3F)c(Br)c2=O)c1 | inactive | inactive | inactive | 44.5% |  | inactive |  | 
6 | CNC(=O)c1ccccc1Sc1ccc2c(/C=C/c3ccccn3)n[nH]c2c1 | inactive | inactive | inactive | 56.4% | inactive | inactive |  | 
7 | Cn1cnc2c(F)c(Nc3ccc(Br)cc3Cl)c(C(=O)NOCCO)cc21 | inactive | inactive | inactive | 76.1% |  | inactive |  | 
8 | CN([C@@H](Cc1ccc(OS(=O)(=O)c2cccc3cnccc23)cc1)C(=O)N1CCN(c2ccccc2)CC1)S(=O)(=O)c1cccc2cnccc12 | inactive | inactive | inactive | 106% | inactive | inactive |  | 
9 | CC(C)OC(=O)C1=CN(C(=O)c2ccc(F)c(F)c2)CC(C)(C)c2c1[nH]c1ccccc21 | inactive | inactive | inactive | 100% | inactive | inactive |  | 
10 | CCc1cc(Nc2nccc(-c3c(-c4ccc(OC)c(C(=O)Nc5c(F)cccc5F)c4)nc4ccccn34)n2)c(OC)cc1N1CCC(N2CCN(S(C)(=O)=O)CC2)CC1 | inactive | inactive | inactive | 87.3% | inactive | inactive |  | 
11 | CCCS(=O)(=O)Nc1ccc(F)c(C(=O)c2c[nH]c3ncc(Cl)cc23)c1F | inactive | inactive | 11.9 µM (active) | 70.6% |  | inactive |  | 
12 | N#Cc1ccc(C(c2ccc(C#N)cc2)n2cncn2)cc1 | inactive | inactive | inactive | 110% | inactive | inactive |  | 
13 | O=C(Nc1cccnc1)N1CCC(Cc2cccc(Oc3ccc(C(F)(F)F)cn3)c2)CC1 |  | inactive |  | 46.1% |  |  | 36.7% | 
14 | O=C(OCC#CCSc1nnc(-c2ccc3ccccc3c2)o1)c1cc2ccccc2s1 | inactive |  | inactive | 86.3% | inactive | inactive |  | 
15 | OCCC#Cc1nc(-c2ccc(F)cc2)c(-c2ccncc2)n1CCCc1ccccc1 |  | inactive | 14.9 µM (active) | 55.3% |  |  | 67.4% | 
16 | O=C(NOC[C@H](O)CO)c1ccc(F)c(F)c1Nc1ccc(I)cc1F |  | inactive | inactive |  | inactive | inactive | 79.1% | 
17 | Cc1c(C)c2c(c(C)c1O)CCC(C)(COc1ccc(CC3SC(=O)NC3=O)cc1)O2 (stereo not given) |  | inactive |  | 81.5% |  | inactive |  | 21.7 µM (active)
18 | Cc1cc(SCc2sc(-c3ccc(C(F)(F)F)cc3)nc2C)ccc1OCC(=O)O |  | inactive |  | 114% |  | inactive | 88.2% | 
19 | O=C(O)c1ccc(-c2c[nH]c3ccc(-c4ccccc4)cc23)cc1C1CCCC1 |  | inactive | 14.9 µM (active) | 93.3% | inactive | inactive |  | 
20 | CN(C)c1ccc(Nc2nc(N)n(C(=O)c3c(F)cccc3F)n2)cc1 |  | inactive | 14.9 µM (active) | 46.5% |  | inactive |  | 
21 | COc1ccc(-c2c(-c3ccc(O)cc3O)n[nH]c2C)cc1 | inactive | inactive |  | 72.3% |  | inactive | 86.4% | 
22 | COCCNCCCn1c(C(=O)CF)c(-c2ccc(C)cc2)c2c(N)ncnc21 | inactive |  | inactive | 86.2% | inactive | inactive |  | 
23 | COc1cc2nccc(Oc3ccc(NC(=O)NC4CC4)c(Cl)c3)c2cc1C(N)=O |  | inactive | 18.8 µM (active) | 83.1% | inactive | inactive | 30.4% | 
24 | CCn1c(-c2nonc2N)nc2c(C#CC(C)(C)O)ncc(OC[C@H]3CCCNC3)c21 |  | inactive |  | 70.2% |  |  | 22.8% | 

Row | Structure (SMILES) | Potency [1] | outcome [2] | Potency [3] | viability, percent of control [4] | Potency [5] | Potency [6] | viability (% of control) [7] | Potency [8]
25 | COc1cc(F)c(F)c(Nc2ccc(I)cc2F)c1NS(=O)(=O)C1(C[C@H](O)CO)CC1 |  | inactive | 5.95 µM (active) | 62.4% |  | inactive | 69.3% | 
26 | CCOc1cc(C=C2C(=O)N(c3ccccc3)N=C2C)cc(Cl)c1OCC(=O)OC | inactive | inactive |  | 46.9% | inactive |  |  | 
27 | Cc1c(CCOc2ccc(C(=O)O)cc2)c2cc(Cl)ccc2n1C(c1ccccc1)c1ccccc1 |  | inactive |  | 34.4% | inactive | inactive | 79.3% | 
28 | CC1(C)CNc2cc(NC(=O)c3cccnc3NCc3ccncc3)ccc21 | inactive | inactive |  | 86% |  | inactive | 49.2% | 
29 | Cc1cccc(-c2nn(C(=S)Nc3ccccc3)cc2-c2ccnc3ccccc23)n1 | inactive | inactive |  | 94.2% |  | inactive | 60.3% | 
30 | CC(C)(C)OC(=O)CN(Cc1ccc(Cl)cc1)Cc1ccc([N+](=O)[O-])s1 |  | inactive | inactive | 47% |  | inactive |  | 
31 | C#Cc1cccc(Nc2ncnc3cc(OCCOC)c(OCCOC)cc23)c1 |  | inactive |  | 74.6% | inactive | inactive |  | 
32 | Cc1cc2c(F)c(Oc3ncnn4cc(OC[C@@H](C)O)c(C)c34)ccc2[nH]1 |  | inactive |  | 34.5% |  | inactive | 42.5% | 
33 | CCCCCCCc1ccc(CCc2cccc(O)c2C(=O)O)cc1 | 23.5 µM (active) | inactive |  | 51.5% |  | inactive | 64.1% | 
34 | CC[C@H](Nc1ncnc2nc[nH]c12)c1nc2cccc(F)c2c(=O)n1-c1ccccc1 |  | inactive | inactive | 68.9% |  | inactive | 19.3% | 
35 | COc1cc(Nc2ncc3c(n2)-c2ccc(Cl)cc2C(c2c(F)cccc2OC)=NC3)ccc1C(=O)O |  | inactive | inactive | 53% |  | inactive | 31.4% | 
36 | CCOc1ccn(-c2ccc(F)cc2)c(=O)c1C(=O)Nc1ccc(Oc2ccnc(N)c2Cl)c(F)c1 |  | inactive | 16.8 µM (active) | 68.6% |  |  | 53.5% | 
37 | CCC(C)n1ncn(-c2ccc(N3CCN(c4ccc(OC[C@H]5CO[C@](Cn6cncn6)(c6ccc(Cl)cc6Cl)O5)cc4)CC3)cc2)c1=O (stereo not given in full) |  |  |  | 77% | inactive | inactive | 77.9% | 
38 | Cc1cc([C@@H](C)Nc2ccccc2C(=O)O)c2nc(N3CCOCC3)cc(=O)n2c1 |  | inactive | inactive | 45.6% | inactive | inactive |  | 
39 | CN(C)C(=O)c1ccc(S(=O)(=O)c2ccc(NC(=O)[C@@](C)(O)C(F)(F)F)c(Cl)c2)cc1 |  | inactive | inactive | 86.5% | inactive | inactive | 73% | 
40 | CCC(C)(C)C(=O)O[C@H]1C[C@@H](C)C=C2C=C[C@H](C)[C@H](CC[C@@H]3C[C@@H](O)CC(=O)O3)[C@H]21 |  |  |  | 94.3% [at 15.4 µM] | inactive |  | 80.7% [at 15.4 µM] | 
41 | CCOc1ccc(Cc2cc([C@@H]3O[C@H](CO)[C@@H](O)[C@H](O)[C@@H]3O)ccc2Cl)cc1 | inactive | inactive |  | 94.2% | inactive | inactive | 87.2% | 
42 | COc1c(Cl)cc2c([nH]c3cnccc32)c1NC(=O)c1cccnc1C | inactive | inactive |  | 62.3% | inactive | inactive | 68.9% | 
43 | COc1ccc(COc2cc3oc(=O)c4cc(C(C)O)ccc4c3cc2OC)cc1 (stereo not given) |  |  | inactive | 45.7% | inactive |  | 57.4% | 
44 | C/C(=C\C(=O)Nc1ccccc1C(=O)O)c1ccc2ccccc2c1 |  | inactive |  | 70.3% |  | inactive |  | 
45 | c1ccc(-c2nn3c(c2-c2ccnc4cc(OCCN5CCOCC5)ccc24)CCC3)nc1 | inactive | inactive |  | 77.9% |  | inactive |  | 
46 | Nc1cccc(S(=O)(=O)N2CCCN(S(=O)(=O)c3ccc4c(c3)OCCO4)CC2)c1 | inactive | inactive |  | 78.2% | inactive | inactive |  | 
47 | Cc1cc(C=c2sc3nc4ccccc4n3c2=O)c(C)n1-c1ccccc1 |  | inactive | inactive | 43.7% | inactive | inactive | 43.9% | 
48 | Cc1ccc(-n2nc(C(C)(C)C)cc2NC(=O)Nc2ccc(OCCN3CCOCC3)c3ccccc23)cc1 | inactive | inactive |  | 65.5% |  | inactive |  | 
